Key:
Test in all cases: DAPPL (digital affinity profiling via proximity ligation, sequencing); 10 mM Tris-HCl pH 7.5, 50 mM NaCl, 1 mM DTT, 4% glycerol, room temperature, 30 min; GST-TFs on glutathione beads, 16-mer random dsDNA library, 0.1% formaldehyde crosslink after washing; high values mean tight binding
FLI1 = biological target: T1, FLI1 (Homo sapiens, UniProt Q01543 1-452); conditions: protein: recombinant; tags: N-terminal GST; dsDNA, one strand shown
T1 sequence: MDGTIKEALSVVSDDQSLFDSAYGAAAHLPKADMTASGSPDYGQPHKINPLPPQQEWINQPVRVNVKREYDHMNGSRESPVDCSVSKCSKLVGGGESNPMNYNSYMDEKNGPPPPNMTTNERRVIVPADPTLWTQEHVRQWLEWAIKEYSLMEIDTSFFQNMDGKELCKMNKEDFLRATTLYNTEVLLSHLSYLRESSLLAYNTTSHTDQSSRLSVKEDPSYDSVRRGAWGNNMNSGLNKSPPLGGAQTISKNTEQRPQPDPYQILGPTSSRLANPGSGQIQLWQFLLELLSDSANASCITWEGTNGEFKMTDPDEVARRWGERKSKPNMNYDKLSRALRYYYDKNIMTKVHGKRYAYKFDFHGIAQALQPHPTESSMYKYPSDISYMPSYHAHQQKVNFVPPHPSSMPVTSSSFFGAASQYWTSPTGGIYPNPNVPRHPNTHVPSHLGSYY
How it was run: (§1)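 The binding signal reported is, for every hexamer, its read frequency for a factor over its read frequency for the tag-only sample. Reads came from pools of yeast-expressed, GST-fused human transcription factors on glutathione beads, barcoded with DNA and mixed with that sample, which were incubated with 200 nmole of a random double-stranded 16-mer DNA library in Tris/NaCl/DTT/glycerol buffer at room temperature for 30 min. After washing, the pools were crosslinked with 0.1% formaldehyde, proximity-ligated with BsaI/T4 ligase for 1 h at 37 °C, PCR-amplified and sequenced on an Illumina NextSeq500.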

ELK1 = biological target: T2, ELK1 (Homo sapiens, UniProt P19419 1-428); conditions: protein: recombinant; tags: N-terminal GST; dsDNA, one strand shown
T2 sequence: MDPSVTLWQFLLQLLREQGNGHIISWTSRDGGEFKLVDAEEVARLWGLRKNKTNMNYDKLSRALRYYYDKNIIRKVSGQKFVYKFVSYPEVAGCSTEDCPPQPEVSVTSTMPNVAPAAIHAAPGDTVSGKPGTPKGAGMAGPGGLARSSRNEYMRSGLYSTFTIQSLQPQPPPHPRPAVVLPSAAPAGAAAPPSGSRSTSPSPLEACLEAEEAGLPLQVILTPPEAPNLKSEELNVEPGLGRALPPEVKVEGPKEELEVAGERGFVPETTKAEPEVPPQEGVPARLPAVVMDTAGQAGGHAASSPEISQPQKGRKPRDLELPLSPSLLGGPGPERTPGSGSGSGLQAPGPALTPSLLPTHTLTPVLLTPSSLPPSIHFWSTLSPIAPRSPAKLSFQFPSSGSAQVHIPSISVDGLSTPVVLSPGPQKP
How it was run: as §1

GABPA = biological target: T3, GABPA (Homo sapiens, UniProt Q06546 1-454); conditions: protein: recombinant; tags: N-terminal GST; dsDNA, one strand shown
T3 sequence: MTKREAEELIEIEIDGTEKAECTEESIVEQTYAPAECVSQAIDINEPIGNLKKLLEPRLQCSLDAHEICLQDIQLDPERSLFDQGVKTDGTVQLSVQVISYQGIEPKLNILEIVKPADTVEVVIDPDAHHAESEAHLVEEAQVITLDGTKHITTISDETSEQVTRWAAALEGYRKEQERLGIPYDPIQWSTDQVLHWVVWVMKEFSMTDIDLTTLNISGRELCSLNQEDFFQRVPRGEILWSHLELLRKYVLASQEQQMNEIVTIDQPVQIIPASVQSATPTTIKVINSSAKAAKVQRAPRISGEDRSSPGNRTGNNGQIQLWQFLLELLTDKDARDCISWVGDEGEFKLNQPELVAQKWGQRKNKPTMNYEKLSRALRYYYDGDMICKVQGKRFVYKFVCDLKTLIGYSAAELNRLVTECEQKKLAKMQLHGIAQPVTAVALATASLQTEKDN
How it was run: as §1

ERG = biological target: T4, ERG (Homo sapiens, UniProt P11308 1-479); conditions: protein: recombinant; tags: N-terminal GST; dsDNA, one strand shown
T4 sequence: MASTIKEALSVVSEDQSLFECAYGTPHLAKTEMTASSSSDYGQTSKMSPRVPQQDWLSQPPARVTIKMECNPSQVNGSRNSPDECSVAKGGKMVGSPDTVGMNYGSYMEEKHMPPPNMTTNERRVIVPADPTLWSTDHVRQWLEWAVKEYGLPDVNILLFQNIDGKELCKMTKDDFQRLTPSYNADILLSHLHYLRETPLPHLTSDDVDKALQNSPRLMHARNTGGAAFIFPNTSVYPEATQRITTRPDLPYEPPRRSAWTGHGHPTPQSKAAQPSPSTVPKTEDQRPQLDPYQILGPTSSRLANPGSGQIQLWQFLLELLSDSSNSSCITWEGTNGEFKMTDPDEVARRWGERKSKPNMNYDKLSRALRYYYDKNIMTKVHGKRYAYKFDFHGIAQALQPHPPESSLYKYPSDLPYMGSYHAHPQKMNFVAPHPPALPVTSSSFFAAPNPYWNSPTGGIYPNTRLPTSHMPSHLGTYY
How it was run: as §1

ELF1 = ELF1 (Homo sapiens, UniProt P32519 1-619); conditions: protein: recombinant; tags: N-terminal GST; dsDNA, one strand shown
How it was run: as §1

EHF = biological target: T5, EHF (Homo sapiens, UniProt Q9NZC4 1-300); conditions: protein: recombinant; tags: N-terminal GST; dsDNA, one strand shown
T5 sequence: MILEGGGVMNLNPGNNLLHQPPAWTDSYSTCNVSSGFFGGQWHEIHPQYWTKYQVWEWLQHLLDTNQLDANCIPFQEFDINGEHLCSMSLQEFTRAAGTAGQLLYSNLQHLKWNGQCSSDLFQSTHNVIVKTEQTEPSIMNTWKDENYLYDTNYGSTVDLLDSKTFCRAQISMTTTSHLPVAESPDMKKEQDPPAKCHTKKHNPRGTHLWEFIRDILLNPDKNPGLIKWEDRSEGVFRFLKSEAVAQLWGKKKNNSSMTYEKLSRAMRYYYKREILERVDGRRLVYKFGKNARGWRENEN
How it was run: as §1

SPI1 = SPI1 (Homo sapiens, UniProt P17947 1-270); conditions: protein: recombinant; tags: N-terminal GST; dsDNA, one strand shown
How it was run: as §1

SPIB = SPIB (Homo sapiens, UniProt Q01892 1-262); conditions: protein: recombinant; tags: N-terminal GST; dsDNA, one strand shown
How it was run: as §1

ELK3 = biological target: T6, ELK3 (Homo sapiens, UniProt P41970 1-407); conditions: protein: recombinant; tags: N-terminal GST; dsDNA, one strand shown
T6 sequence: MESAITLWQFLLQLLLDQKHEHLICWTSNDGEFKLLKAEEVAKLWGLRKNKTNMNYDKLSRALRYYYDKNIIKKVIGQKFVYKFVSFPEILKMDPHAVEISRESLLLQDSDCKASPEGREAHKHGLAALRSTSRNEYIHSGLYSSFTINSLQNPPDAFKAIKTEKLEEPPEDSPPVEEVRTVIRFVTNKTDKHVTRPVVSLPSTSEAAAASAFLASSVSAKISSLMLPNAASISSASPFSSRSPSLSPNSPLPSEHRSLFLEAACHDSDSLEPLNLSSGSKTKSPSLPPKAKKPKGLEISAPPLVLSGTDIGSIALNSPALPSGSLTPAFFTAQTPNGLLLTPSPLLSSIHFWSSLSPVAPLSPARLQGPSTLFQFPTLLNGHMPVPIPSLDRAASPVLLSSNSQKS
How it was run: as §1

FEV = biological target: T7, FEV (Homo sapiens, UniProt Q99581 1-238); conditions: protein: recombinant; tags: N-terminal GST; dsDNA, one strand shown
T7 sequence: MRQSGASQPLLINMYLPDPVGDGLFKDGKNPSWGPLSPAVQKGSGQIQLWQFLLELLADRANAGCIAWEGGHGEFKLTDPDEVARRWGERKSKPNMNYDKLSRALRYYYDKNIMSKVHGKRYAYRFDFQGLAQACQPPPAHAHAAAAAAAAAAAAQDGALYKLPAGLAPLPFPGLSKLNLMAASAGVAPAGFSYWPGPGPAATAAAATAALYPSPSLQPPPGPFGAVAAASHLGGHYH
How it was run: as §1

ETV5 = ETV5 (Homo sapiens, UniProt P41161 1-510); conditions: protein: recombinant; tags: N-terminal GST; dsDNA, one strand shown
How it was run: as §1

HSF1 = HSF1 (Homo sapiens, UniProt Q00613 1-529); conditions: protein: recombinant; tags: N-terminal GST; chain copies: 3; dsDNA, one strand shown
How it was run: as §1

ELF4 = ELF4 (Homo sapiens, UniProt Q99607 1-663); conditions: protein: recombinant; tags: N-terminal GST; dsDNA, one strand shown
How it was run: as §1

ELK4 = biological target: T8, ELK4 (Homo sapiens, UniProt P28324-2 1-405); conditions: protein: recombinant; tags: N-terminal GST; dsDNA, one strand shown
T8 sequence: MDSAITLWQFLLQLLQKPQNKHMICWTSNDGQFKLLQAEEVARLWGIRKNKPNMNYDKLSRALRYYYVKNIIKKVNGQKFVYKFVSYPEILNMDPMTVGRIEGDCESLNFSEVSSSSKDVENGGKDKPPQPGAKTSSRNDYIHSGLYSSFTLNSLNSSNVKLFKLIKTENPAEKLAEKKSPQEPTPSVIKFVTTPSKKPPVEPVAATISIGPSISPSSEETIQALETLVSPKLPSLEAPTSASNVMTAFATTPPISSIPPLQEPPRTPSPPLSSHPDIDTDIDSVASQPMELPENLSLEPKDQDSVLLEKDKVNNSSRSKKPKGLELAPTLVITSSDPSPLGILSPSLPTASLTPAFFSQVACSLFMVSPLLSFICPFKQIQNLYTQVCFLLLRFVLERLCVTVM
How it was run: as §1

ETV2 = biological target: T9, ETV2 (Homo sapiens, UniProt O00321 1-342); conditions: protein: recombinant; tags: N-terminal GST; dsDNA, one strand shown
T9 sequence: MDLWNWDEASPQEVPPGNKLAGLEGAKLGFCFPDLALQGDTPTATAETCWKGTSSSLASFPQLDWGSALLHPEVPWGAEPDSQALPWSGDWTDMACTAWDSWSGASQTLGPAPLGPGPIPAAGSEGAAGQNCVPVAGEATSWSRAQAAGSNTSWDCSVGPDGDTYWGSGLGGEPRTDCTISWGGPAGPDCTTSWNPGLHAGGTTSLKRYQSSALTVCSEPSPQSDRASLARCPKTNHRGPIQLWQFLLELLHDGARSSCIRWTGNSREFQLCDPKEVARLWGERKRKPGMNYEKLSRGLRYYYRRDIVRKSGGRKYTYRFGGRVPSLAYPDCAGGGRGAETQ
How it was run: as §1

ELF3 = biological target: T10, ELF3 (Homo sapiens, UniProt P78545 1-371); conditions: protein: recombinant; tags: N-terminal GST; dsDNA, one strand shown
T10 sequence: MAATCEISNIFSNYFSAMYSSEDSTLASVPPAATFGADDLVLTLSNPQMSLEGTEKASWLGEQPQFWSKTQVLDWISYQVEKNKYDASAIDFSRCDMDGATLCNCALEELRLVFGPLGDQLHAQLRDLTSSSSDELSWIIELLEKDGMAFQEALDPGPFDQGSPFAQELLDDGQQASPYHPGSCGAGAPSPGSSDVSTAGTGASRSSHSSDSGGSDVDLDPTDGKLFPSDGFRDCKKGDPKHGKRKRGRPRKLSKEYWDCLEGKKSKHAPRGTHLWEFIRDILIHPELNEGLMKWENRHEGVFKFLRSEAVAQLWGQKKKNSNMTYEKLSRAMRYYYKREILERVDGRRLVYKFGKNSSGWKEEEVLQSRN
How it was run: as §1

CRX = CRX (Homo sapiens, UniProt O43186 1-299); conditions: protein: recombinant; tags: N-terminal GST; dsDNA, one strand shown
How it was run: as §1

ETV1 = ETV1 (Homo sapiens, UniProt P50549 1-477); conditions: protein: recombinant; tags: N-terminal GST; dsDNA, one strand shown
How it was run: as §1

ETV5, sequence (P41161 whole entry): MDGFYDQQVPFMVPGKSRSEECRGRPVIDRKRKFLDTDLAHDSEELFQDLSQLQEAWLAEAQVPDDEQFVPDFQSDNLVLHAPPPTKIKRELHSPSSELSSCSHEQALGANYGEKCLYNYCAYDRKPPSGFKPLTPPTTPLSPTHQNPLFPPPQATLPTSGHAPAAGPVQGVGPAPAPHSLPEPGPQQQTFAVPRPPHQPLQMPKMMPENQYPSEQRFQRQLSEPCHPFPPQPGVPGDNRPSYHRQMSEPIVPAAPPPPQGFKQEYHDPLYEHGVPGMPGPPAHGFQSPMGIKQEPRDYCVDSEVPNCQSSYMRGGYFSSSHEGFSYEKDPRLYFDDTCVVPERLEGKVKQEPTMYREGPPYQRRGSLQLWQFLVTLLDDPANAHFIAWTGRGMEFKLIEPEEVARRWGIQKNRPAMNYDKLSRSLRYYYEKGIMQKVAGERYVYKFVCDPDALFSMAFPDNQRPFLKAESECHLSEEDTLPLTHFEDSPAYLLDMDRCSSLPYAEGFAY
ELF4, sequence (Q99607 whole entry): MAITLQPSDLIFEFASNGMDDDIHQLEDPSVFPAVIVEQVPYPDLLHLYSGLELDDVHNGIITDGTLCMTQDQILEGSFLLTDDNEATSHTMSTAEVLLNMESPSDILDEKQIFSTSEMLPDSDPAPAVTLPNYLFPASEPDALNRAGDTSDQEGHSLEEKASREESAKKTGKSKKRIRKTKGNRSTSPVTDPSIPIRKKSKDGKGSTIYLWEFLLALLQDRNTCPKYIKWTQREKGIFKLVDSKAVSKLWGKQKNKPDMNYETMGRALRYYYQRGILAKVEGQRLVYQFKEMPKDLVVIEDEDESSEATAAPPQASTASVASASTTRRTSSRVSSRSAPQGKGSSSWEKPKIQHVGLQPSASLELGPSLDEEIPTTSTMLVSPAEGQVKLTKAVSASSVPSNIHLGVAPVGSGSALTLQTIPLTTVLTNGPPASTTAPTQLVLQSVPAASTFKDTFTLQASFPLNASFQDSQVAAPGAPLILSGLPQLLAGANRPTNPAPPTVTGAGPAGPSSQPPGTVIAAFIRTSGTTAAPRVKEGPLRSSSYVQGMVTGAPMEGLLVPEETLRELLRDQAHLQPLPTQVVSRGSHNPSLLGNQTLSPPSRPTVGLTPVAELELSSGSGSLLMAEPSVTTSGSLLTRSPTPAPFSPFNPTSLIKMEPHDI
CRX, sequence (O43186 whole entry): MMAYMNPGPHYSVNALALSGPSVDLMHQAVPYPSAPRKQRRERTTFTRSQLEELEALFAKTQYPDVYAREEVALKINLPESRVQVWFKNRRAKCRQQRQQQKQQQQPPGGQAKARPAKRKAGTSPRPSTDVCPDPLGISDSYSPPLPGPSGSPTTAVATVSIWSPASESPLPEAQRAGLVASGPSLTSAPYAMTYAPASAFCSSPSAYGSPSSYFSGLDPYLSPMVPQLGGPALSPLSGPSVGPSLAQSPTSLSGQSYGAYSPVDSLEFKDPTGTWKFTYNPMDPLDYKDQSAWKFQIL
SPIB, sequence (Q01892 whole entry): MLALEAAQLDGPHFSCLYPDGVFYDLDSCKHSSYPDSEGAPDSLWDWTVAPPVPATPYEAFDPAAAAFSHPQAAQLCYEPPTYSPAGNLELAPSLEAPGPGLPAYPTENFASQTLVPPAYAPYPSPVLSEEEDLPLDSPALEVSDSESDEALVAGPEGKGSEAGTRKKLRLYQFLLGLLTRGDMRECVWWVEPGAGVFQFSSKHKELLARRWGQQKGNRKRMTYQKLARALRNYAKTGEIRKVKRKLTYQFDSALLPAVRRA
HSF1, sequence (Q00613 whole entry): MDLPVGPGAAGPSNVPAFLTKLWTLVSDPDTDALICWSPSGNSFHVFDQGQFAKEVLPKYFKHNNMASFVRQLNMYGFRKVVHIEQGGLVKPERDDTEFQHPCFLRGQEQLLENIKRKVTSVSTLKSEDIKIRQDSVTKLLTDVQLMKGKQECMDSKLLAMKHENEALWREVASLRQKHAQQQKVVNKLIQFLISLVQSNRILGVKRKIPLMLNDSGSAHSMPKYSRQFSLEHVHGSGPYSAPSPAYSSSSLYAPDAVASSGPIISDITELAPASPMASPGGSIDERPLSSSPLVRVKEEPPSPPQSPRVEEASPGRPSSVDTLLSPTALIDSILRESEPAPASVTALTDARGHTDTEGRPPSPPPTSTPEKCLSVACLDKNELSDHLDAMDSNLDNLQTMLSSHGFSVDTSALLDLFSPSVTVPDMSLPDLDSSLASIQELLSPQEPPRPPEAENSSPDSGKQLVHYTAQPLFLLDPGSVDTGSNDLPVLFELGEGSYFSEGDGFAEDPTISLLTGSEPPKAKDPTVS
ELF1, sequence (P32519 whole entry): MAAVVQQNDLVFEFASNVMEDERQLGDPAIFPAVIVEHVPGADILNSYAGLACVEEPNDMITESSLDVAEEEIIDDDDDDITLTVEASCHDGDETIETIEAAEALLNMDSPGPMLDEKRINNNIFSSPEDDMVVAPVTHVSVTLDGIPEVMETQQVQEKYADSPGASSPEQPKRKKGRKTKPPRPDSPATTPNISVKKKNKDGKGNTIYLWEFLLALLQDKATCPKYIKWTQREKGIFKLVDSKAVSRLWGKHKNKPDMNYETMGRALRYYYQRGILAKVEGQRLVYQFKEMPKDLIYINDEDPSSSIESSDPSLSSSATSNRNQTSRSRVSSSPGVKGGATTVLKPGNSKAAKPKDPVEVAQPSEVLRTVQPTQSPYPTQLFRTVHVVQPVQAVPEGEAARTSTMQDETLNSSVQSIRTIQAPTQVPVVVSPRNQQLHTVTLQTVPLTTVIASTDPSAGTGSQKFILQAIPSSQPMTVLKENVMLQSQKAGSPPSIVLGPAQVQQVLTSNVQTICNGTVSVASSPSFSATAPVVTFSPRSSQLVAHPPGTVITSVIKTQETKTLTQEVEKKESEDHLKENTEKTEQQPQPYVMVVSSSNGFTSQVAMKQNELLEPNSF
ETV1, sequence (P50549 whole entry): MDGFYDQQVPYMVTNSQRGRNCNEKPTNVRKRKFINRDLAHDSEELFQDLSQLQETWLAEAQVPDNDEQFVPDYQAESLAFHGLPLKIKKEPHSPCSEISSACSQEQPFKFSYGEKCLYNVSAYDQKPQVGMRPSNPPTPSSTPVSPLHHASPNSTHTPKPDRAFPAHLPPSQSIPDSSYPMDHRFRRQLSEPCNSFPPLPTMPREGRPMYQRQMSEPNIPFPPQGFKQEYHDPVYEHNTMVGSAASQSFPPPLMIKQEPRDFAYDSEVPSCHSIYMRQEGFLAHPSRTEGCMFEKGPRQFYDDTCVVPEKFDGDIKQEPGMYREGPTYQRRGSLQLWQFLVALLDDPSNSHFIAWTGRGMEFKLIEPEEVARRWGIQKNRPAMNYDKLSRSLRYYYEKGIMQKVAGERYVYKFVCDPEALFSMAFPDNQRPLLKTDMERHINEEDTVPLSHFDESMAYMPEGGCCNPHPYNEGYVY

Row | Sequence | binding signal (FLI1) | binding signal (ELK1) | binding signal (GABPA) | binding signal (ERG) | binding signal (ELF1) | binding signal (EHF) | binding signal (SPI1) | binding signal (SPIB) | binding signal (ELK3) | binding signal (FEV) | binding signal (ETV5) | binding signal (HSF1) | binding signal (ELF4) | binding signal (ELK4) | binding signal (ETV2) | binding signal (ELF3) | binding signal (CRX) | binding signal (ETV1)
1 | GTAATC | 1.16 fold enrichment (6-mer frequency, TF over GST control) | 1.14 fold enrichment (6-mer frequency, TF over GST control) | 1.32 fold enrichment (6-mer frequency, TF over GST control) | 1.08 fold enrichment (6-mer frequency, TF over GST control) | 1.16 fold enrichment (6-mer frequency, TF over GST control) | 1.19 fold enrichment (6-mer frequency, TF over GST control) | 1.13 fold enrichment (6-mer frequency, TF over GST control) | 1.09 fold enrichment (6-mer frequency, TF over GST control) | 1.11 fold enrichment (6-mer frequency, TF over GST control) | 1.1 fold enrichment (6-mer frequency, TF over GST control) | 1.22 fold enrichment (6-mer frequency, TF over GST control) | 1.92 fold enrichment (6-mer frequency, TF over GST control) | 1.14 fold enrichment (6-mer frequency, TF over GST control) | 1.16 fold enrichment (6-mer frequency, TF over GST control) | 1.11 fold enrichment (6-mer frequency, TF over GST control) | 1.21 fold enrichment (6-mer frequency, TF over GST control) | 3.14 fold enrichment (6-mer frequency, TF over GST control) | 1.02 fold enrichment (6-mer frequency, TF over GST control)
2 | AAATAG | 1.18 fold enrichment (6-mer frequency, TF over GST control) | 1.1 fold enrichment (6-mer frequency, TF over GST control) | 1.12 fold enrichment (6-mer frequency, TF over GST control) | 1.22 fold enrichment (6-mer frequency, TF over GST control) | 1.08 fold enrichment (6-mer frequency, TF over GST control) | 1.19 fold enrichment (6-mer frequency, TF over GST control) | 1.22 fold enrichment (6-mer frequency, TF over GST control) | 1.15 fold enrichment (6-mer frequency, TF over GST control) | 1.08 fold enrichment (6-mer frequency, TF over GST control) | 1.16 fold enrichment (6-mer frequency, TF over GST control) | 1.2 fold enrichment (6-mer frequency, TF over GST control) | 1.09 fold enrichment (6-mer frequency, TF over GST control) | 1.02 fold enrichment (6-mer frequency, TF over GST control) | 1.15 fold enrichment (6-mer frequency, TF over GST control) | 1.06 fold enrichment (6-mer frequency, TF over GST control) | 1.17 fold enrichment (6-mer frequency, TF over GST control) | 1.11 fold enrichment (6-mer frequency, TF over GST control) | 1.11 fold enrichment (6-mer frequency, TF over GST control)

Reference: paper PMC7862700, “An all-to-all approach to the identification of sequence-specific readers for epigenetic DNA modifications on cytosine”
